In the library only some 7.9% were active in any assay of this set; here they are far more common.
HT1080NT lethal – kills 2HG-producing HT-1080-NT fibrosarcoma cells; HT-1080-NT fibrosarcoma viability, CellTiter-Glo ATP luminescence, 48 h; Potency, µM (series often up to 46.1 µM), actives largely listed as cytotoxic; 360,000 compounds, 1.6% hits; AID 686970;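 further: NT is the 2HG producing partner of a matched IDH1 knockdown line; nearly all actives have a fitted effect of over 55% in size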
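Luminescent CellTiter-Glo readout after 48 hours of compound exposure at 37 degrees C defined viability of HT-1080-NT cells. Activity was normalized to DMSO wells and cell-free media wells; concentration-response curves were fitted and assigned curve classes.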
SW480 rerep – inducers of DNA re-replication in SW480 colon cancer cells. SW480 DNA re-replication, Hoechst DNA content imaging, 48 h. Potency, µM (highest dose often 46.1 µM), most hits filed as activators. 340,000 compounds, 1.8% hits. AID 624297; further: nearly all actives have a fitted effect of over 55% in size
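Compounds, transferred as 23 nL by pin tool, were incubated with cells for 48 hr; DNA content per nucleus was then quantified by Hoechst staining and fluorescence plate imaging.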
MCF10A rereplic – inducers of DNA re-replication in MCF 10A breast cells | MCF 10A DNA re-replication, Hoechst nuclear intensity, 48 h | Potency, µM (highest dose often 46.1 µM), usual class: activators | 350,000 compounds, 2.9% hits; further: nearly all actives have a fitted effect of over 50% in size
HT1080 IDH1KD tx – toxicity to HT-1080 IDH1 knockdown cells (counter line) | HT-1080 IDH1 knockdown viability, ATP luminescence, 48 h | Potency, µM (titrated, usually from 46.1 µM), actives largely listed as cytotoxic | 360,000 compounds, 2% hits
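HT-1080-IDH1KD cells (IDH1 knocked down), 750/well in RPMI with 5% FBS, treated with compound 48 h at 37 degrees C. Viability by CellTiter-Glo luminescence, normalised to DMSO and no-cell wells; concentration-response curves classed.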
KB-3-1 tox – kills parental KB-3-1 adenocarcinoma cells. KB-3-1 viability, CellTiter-Glo ATP luminescence, 72 h. Potency, µM (top dose mostly 46.1 µM), usual class: cytotoxic. 400,000 compounds, 1.4% hits; further: nearly all actives have a fitted effect of over 60% in size
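Parental KB-3-1 adenocarcinoma cells in phenol-red-free DMEM with 10% FBS were pin-treated with compounds at several concentrations, incubated 72 h at 37 °C, and viability read by CellTiter-Glo luminescence; concentration-effect curves were fitted after normalization.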
KB-V1 MDR tox – kills drug-selected multidrug resistant KB-V1 cells; KB-V1 MDR cells viability, CellTiter-Glo, 72 h; Potency, µM (top dose mostly 46.1 µM), usual class: cytotoxic; 400,000 compounds, 3.4% hits; further: nearly all actives have a fitted effect of over 60% in size
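Cells of the MDR subline KB-V1 are plated, dosed with compound at multiple concentrations, and incubated 72 h at 37 degrees C; CellTiter-Glo is then added and luminescence read after 10 min.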
Numbers stand for hits; n = inactive; u = inconclusive; x = no result shown; [ ] = remark or other dose. The call rests on the fitted dose curve; in most records, active means well fitted curve in the direction sought with a large enough effect; inconclusive means small, poorly fitted or top-dose-only effect, or another doubt; inactive means no such curve, though single readings can be large; an effect the other way counts as inactive or inconclusive.

SMILES | HT1080NT lethal | SW480 rerep | MCF10A rereplic | HT1080 IDH1KD tx | KB-3-1 tox | KB-V1 MDR tox
Cc1c(N=Nc2c(O)n(Cc3ccccc3)c(=O)[nH]c2=O)c(=O)n(-c2ccccc2)n1C | n | u | n | u | n | 3.7µM
NC(Cc1ccc(Cl)cc1)c1csc(Nc2ccccn2)n1 (stereo unspecified) | 23µM | x | x | u | n | n
CCC(=NCc1cc(OC)cc(OC)c1)c1c(O)n(C)c(=O)n(C)c1=O | n | n | n | n | u | 7.31µM
CC/C=C/CC(=O)N[C@@H](c1ccccc1)[C@@H](O)C(=O)O[C@H]1C[C@@]2(O)[C@@H](OC(=O)c3ccccc3)C3[C@](C)(C(=O)[C@H](OC(C)=O)C(=C1C)C2(C)C)[C@@H](O)C[C@H]1OC[C@@]31OC(C)=O (stereo partly specified) | 0.0411µM | u | u | 0.0052µM | 0.581µM | u
CC(C)C(=O)c1cn(Cc2ccccc2C#N)c2ccccc12 | n | n | n | n | n | u
CCN1C[C@@]2(COC)C3[C@@H](OC)[C@H]4[C@@H]1[C@@]3(C1C[C@H]3[C@H](O)C1[C@]4(O)C[C@H]3OC)[C@@H](OC)C[C@H]2O (stereo partly specified) | n | n | n | n | n | n
CCOC(=O)c1c(C)n(Cc2ccccc2)c2ccc(OCC(O)Cn3nc(C)nc3C)cc12 (stereo unspecified) | n | n | n | n | n | n
COC1CC(C)C(OC)c2cc(O)cc(c2O)NC(=O)C(C)=CC=CC(C)C(OC(N)=O)C(C)=CC(C)C1OC (stereo unspecified) | n | 2.6µM | 5.8µM | 23µM | n | n
CCOC(=O)N(CC)c1ccc(C(O)(C(=O)OCC)C(F)(F)F)cc1 (stereo unspecified) | n | n | n | n | n | n
CCOc1ccc(-n2c(-c3cccs3)nc3ccccc3c2=O)cc1 | n | n | n | n | n | n
CC(=NCc1ccc2c(c1)OCO2)c1c(O)n(C)c(=O)n(C)c1=O | 2.51µM | n | u | n | 8.2µM | 20.6µM
CCC(C)C12CN3CCN(CC(C)(C3)C1O)C2 (stereo unspecified) | n | n | n | n | n | n
Cc1cccc(NP(=O)(Oc2ccccc2F)Oc2ccccc2F)c1C | u | n | u | u | n | n
O=[N+]([O-])c1cccc(CN2CCN(Cc3ccc(Br)cc3)CC2)c1 | n | n | 9.2µM | n | u | n
COc1ccc(NC(=O)c2c(C)nn(Cc3ccccc3Cl)c2Cl)cc1Cl | n | n | 16.4µM | n | n | n
CCCNC(=O)c1c(N)n(CC2CCCO2)c2nc3ccccc3nc12 (stereo unspecified) | n | 16.4µM | 18.4µM | n | n | u
COCCCNC(=O)c1c(NC(=O)c2ccccc2Cl)n(Cc2ccccc2)c2nc3ccccc3nc12 | n | 10.3µM | u | n | n | 2.59µM
Cc1nc2cc(C(=O)N3CCC4(CC3)OCCO4)ccc2n1-c1ccc(Br)cc1 | n | n | n | n | n | n
CCCCn1c(C)c(C(=O)O)c2cc(OC)c3ccccc3c21 | n | n | n | n | n | n
COc1cccc(Nc2nc(C(N)Cc3ccc(F)cc3)cs2)n1 (stereo unspecified) | 23µM | x | x | 15µM | u | u
O=c1c2ccccc2nc(/C=C/c2cccnc2)n1Cc1ccccc1 | u | n | n | u | n | u
CCCCCCC(=O)N/N=C/c1c(O)n(C2CC2)c(=S)[nH]c1=O | n | n | n | n | n | n
S=P(NCCSCc1ccccc1)(N1CC1)N1CC1 | n | 9.2µM | 15µM | n | n | n
CN(C)c1ccc(/C=C2/C(=N\O)C3CCN2CC3)cc1 | n | n | n | n | n | n
CCn1nc(/C=C/c2ccccc2)nc2c(=O)n(C)c(=O)nc1-2 | 4.11µM | u | 11.2µM | 1.84µM | 4.11µM | u
SMILES | HT1080NT lethal | SW480 rerep | MCF10A rereplic | HT1080 IDH1KD tx | KB-3-1 tox | KB-V1 MDR tox
CC(C)(C)NS(=O)(=O)c1ccc(OCC(=O)N2CCN(Cc3ccccc3)CC2)cc1 | n | n | n | n | n | u
CC(C)(C)NS(=O)(=O)c1cccc(S(=O)(=O)c2cccc(S(=O)(=O)NC(C)(C)C)c2)c1 | u | u | n | u | n | 14.6µM
COc1cccc(-n2c(/C=C/c3ccc(O)c(O)c3)nc3ccccc3c2=O)c1 | n | 10µM | 18µM | n | n | u
COc1ccc(C(Nc2ccccc2)P(=O)(Oc2ccccc2)Oc2ccccc2)cc1 (stereo unspecified) | n | u | n | n | n | u
CCc1nc2ccc(Br)cc2c(=O)n1-c1ccccc1C(F)(F)F | n | n | n | n | n | n
COc1ccc(S(=O)(=O)Cc2ccc(C(=O)N3CCC4(CC3)OCCO4)o2)cc1 | n | n | n | n | n | n
O=C(c1ccc(Cl)cc1)C1CCCN(Cc2cccc3cnccc23)C1 (stereo unspecified) | n | n | n | n | n | u
COC(COC(N)=O)C1=C(N2CC2)C(=O)C(C)=C(N2CC2)C1=O (stereo unspecified) | 6.5µM | u | u | 3.3µM | 4.1µM | u
CC/C(=N\Nc1cccc2ccccc12)c1c(O)[nH]c(=O)[nH]c1=O | n | n | u | n | n | n
CC(C)(C)C(=O)N1Cc2ccccc2-n2nncc2C1 | n | n[9.22 µM] | u | n | n | n
CCCC1(CCC)C(=O)NC(=Nc2ccccc2)NC1=O | n | n | n | n | n | n
O=C(O)Cn1cc(/C=C2\C(=O)NC(=O)N(c3ccc(Br)cc3)C2=O)c2ccccc21 | n | n | n | n | n | n
Cc1ccnc(NS(=O)(=O)c2cc([N+](=O)[O-])ccc2C)c1 | n | u | n | n | n | n
COc1cc2c(cc1O)CC[C@@H]1[C@@H]2CC[C@]2(C)[C@@H](O)CC[C@@H]12 | u | 3.26µM | u | u | 1.64µM | 5.8µM
Cc1cccc(N2CCC3(CC2)C(=O)NC(=O)NC3=O)c1 | n | n | n | n | n | n
CCOC(=O)Cn1cc([N+](=O)[O-])nc1[N+](=O)[O-] | n | 23µM | n | n | n | n
Clc1ccc(CCC(Cn2ccnc2)Sc2c(Cl)cccc2Cl)cc1 (stereo unspecified) | u | n | u | u | u | 20.6µM
NC(=O)c1sc2nc3c(c(-c4cccs4)c2c1N)CCCC3 | x | n | u | x | x | x
CCOC(=O)c1c(C)n(Cc2ccccc2)c2ccc(O)cc12 | n | n | u | n | n | 10.3µM
CO[C@@H](COC(N)=O)C1=C(N2CC2)C(=O)C(C)=C(N2CC2)C1=O | x | u | 4.7µM | x | x | x
Cc1cc(OC(=O)CCNC(=O)OC(C)(C)C)c2c3c(c(=O)oc2c1)CCC3 | n | n | n | n | n | n
CN(C)C(=O)Oc1ccc(OCc2nc3ccccc3[nH]2)cc1 | 7.3µM | n | n | 6.5µM | u | 12µM
CC1(C)C2CC=C(CN3CCOCC3)C1C2 (stereo unspecified) | n | n | n | n | n | n
